61 molecules from paper PMC4336329 (PLoS ONE, 2015) can be followed below.

The campaign covered roughly 310,000 compounds. About 14,000 (4.5%) showed an effect of 50% or more. Effects have a minus sign here. The sample holds strong results, similar compounds and a random draw of the others, so the mix is not that of the screen.
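Also: peak tail current of the secondary pulse compared with the same well before compound.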

In this experiment the target is human ether-à-go-go-related gene (hERG) potassium channel (human, UniProt Q12809). As to the kind of experiment: primary screen, population patch clamp on CHO cells stably expressing hERG; higher = less effect of the substance.
Chain of human ether-à-go-go-related gene (hERG) potassium channel (Q12809 whole entry, looked up): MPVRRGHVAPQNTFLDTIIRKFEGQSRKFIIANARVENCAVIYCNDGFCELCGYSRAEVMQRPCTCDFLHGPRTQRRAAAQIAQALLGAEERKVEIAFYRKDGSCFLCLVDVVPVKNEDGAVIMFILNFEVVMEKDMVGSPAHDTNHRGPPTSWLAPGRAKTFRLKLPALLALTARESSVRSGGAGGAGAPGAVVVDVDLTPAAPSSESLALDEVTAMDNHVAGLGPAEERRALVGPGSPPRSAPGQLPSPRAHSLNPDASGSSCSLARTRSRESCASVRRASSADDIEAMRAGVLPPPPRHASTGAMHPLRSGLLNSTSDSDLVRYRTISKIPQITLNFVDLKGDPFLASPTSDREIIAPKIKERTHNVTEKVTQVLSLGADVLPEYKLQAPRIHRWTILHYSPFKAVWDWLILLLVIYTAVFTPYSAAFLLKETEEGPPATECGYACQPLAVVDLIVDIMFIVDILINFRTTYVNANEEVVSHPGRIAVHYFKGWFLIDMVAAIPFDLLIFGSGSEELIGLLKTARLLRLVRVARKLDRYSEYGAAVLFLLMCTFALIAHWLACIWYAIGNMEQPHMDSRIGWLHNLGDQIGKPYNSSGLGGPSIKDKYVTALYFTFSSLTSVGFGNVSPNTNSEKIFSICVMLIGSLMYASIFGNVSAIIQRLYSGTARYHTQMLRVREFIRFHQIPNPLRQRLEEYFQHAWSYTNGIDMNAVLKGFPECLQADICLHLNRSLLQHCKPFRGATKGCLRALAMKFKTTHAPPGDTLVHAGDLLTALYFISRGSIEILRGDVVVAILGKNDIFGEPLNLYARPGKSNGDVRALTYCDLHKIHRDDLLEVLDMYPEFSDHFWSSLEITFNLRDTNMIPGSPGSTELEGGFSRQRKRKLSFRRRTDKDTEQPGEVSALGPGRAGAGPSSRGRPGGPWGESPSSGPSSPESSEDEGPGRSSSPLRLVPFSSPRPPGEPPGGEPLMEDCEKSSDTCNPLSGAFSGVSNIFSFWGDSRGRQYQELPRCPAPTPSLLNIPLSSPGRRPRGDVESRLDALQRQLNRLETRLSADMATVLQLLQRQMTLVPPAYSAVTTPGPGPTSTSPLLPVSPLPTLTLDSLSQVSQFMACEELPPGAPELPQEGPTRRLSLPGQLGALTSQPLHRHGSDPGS
Regarding `Cl.O=[N+]([O-])c1ccccc1OCCCN1CCc2ccccc2C1`, the “hERG current change (%, negative = inhibition) at 10uM” value is listed as -49.7%.

As for `N#CC1(c2ccccc2)CCCN1C(=O)c1ccc(Br)cc1` (stereo not shown), the “hERG current change (%, negative = inhibition) at 10uM” value is recorded as -8.79%.

In the case of `CC1CCN(c2c(NCC3CCC(C(=O)N4CCCC(C)C4)CC3)c(=O)c2=O)CC1` (stereo not shown), the “hERG current change (%, negative = inhibition) at 10uM” value was found to be 2.75%.

Turning to `C=C1CCC[C@]2(C)C[C@H]3OC(=O)C(CN4CCOCC4)[C@H]3C[C@@H]12` (stereo partly shown), the “hERG current change (%, negative = inhibition) at 10uM” value was 17.7%.

For `Nc1c(NCc2ccccc2)c(=O)c1=O`, the “hERG current change (%, negative = inhibition) at 10uM” value is on record as -6.37%.

As for `O=C(CN1CCN(S(=O)(=O)c2ccc(F)cc2)CC1)Nc1ccc(Cl)cn1`, the “hERG current change (%, negative = inhibition) at 10uM” value is reported as -62.7%.

`Cc1ccc(S(=O)(=O)N(CC(=O)NCc2ccncc2)C2CCCCC2)cc1`: the “hERG current change (%, negative = inhibition) at 10uM” value is -63%.

For `O=C(O)CC(Sc1n[nH]c(=S)s1)C(=O)O` (stereo not shown), the “hERG current change (%, negative = inhibition) at 10uM” value was 18.2%.

Consider `CN(C)S(=O)(=O)c1ccc(N2CCCC2)c(C(=O)Nc2ccccc2OC(F)F)c1`, for which the “hERG current change (%, negative = inhibition) at 10uM” value is on record as -54.2%.

In the case of `O=C(C[n+]1cccc(NC(=O)c2ccccc2)c1)c1cccc([N+](=O)[O-])c1.[Br-]`, the “hERG current change (%, negative = inhibition) at 10uM” value was -76.3%.

`O=C(COC(=O)c1cc(=O)c2ccccc2o1)NCC1CCCCC1`: the “hERG current change (%, negative = inhibition) at 10uM” value is 6.26%.

Regarding `C[C@@]12CCC3[C@@](CCC4[C@@]3(C)CCC[C@@]4(C)C(=O)N3CCCCC3)(CC1=O)C2` (stereo partly shown), the “hERG current change (%, negative = inhibition) at 10uM” value is reported as 7.27%.

`O=C(Cc1csc(NC(=O)Nc2ccc(Cl)cc2)n1)NCc1cccnc1`: the “hERG current change (%, negative = inhibition) at 10uM” value is recorded as -50.8%.

Turning to `CCN(CC)S(=O)(=O)c1cccc(C(=O)OC2CC(C)OC2=O)c1` (stereo not shown), the “hERG current change (%, negative = inhibition) at 10uM” value is given as 12.7%.

In the case of `O=P1(NCCCn2cc[n+](Cc3nc4ccccc4[nH]3)c2)C=C(c2ccccc2)OC(c2ccccc2)=C1.[Cl-]`, the “hERG current change (%, negative = inhibition) at 10uM” value is on record as -63%.

`CCCC(=O)Nc1cc(-c2nnc(OC)c3ccccc23)ccc1N1CCOCC1`: the “hERG current change (%, negative = inhibition) at 10uM” value worked out at -42.9%.

Consider `CCOc1cccc(=O)c2c(C)n(C)c(C)c12`, for which the “hERG current change (%, negative = inhibition) at 10uM” value is -4.1%.

For `S=C(NCCc1ccccc1)N1CCN(C23CC4CC(CC(C4)C2)C3)CC1`, the “hERG current change (%, negative = inhibition) at 10uM” value is on record as -75.2%.

In the case of `COc1ccc(NC(=O)C(C)Sc2ccccc2)cc1` (stereo not shown), the “hERG current change (%, negative = inhibition) at 10uM” value is on record as 1.14%.

Regarding `COc1ccc(N(CC(=O)N2CCN(c3ccc(F)cc3)CC2)S(=O)(=O)c2c(C)n[nH]c2C)cc1`, the “hERG current change (%, negative = inhibition) at 10uM” value is given as -69.4%.

Take `Cc1ccc(-c2nnn(CC(=O)N(Cc3ccco3)C(C(=O)NC(C)(C)C)c3cccs3)n2)o1` (stereo not shown): the “hERG current change (%, negative = inhibition) at 10uM” value is on record as -19.2%.

On to `Cc1ccc(NC(=O)CNC(=O)c2ccc3c(c2)OCO3)nc1`, for which the “hERG current change (%, negative = inhibition) at 10uM” value is recorded as 1.63%.

Regarding `O=C(C1CCN(Cc2cn[nH]c2-c2ccc(F)cc2F)CC1)N1CCOCC1`, the “hERG current change (%, negative = inhibition) at 10uM” value turned out to be 8.72%.

Take `Cc1cc(-c2nn(-c3ccccc3F)cc2CN2CCN(c3ccccn3)CC2)c(C)s1`: the “hERG current change (%, negative = inhibition) at 10uM” value came out at 18.6%.

`CCn1c(COc2ccccc2C)nnc1SCC(=O)OC`: the “hERG current change (%, negative = inhibition) at 10uM” value turned out to be -9.68%.

For the molecule `O=C(N/N=C/c1c[nH]c2ccc(Br)cc12)C1CC1`, the “hERG current change (%, negative = inhibition) at 10uM” value was 4.6%.

Turning to `COC(=O)c1ccc(N2CCN(C)CC2)c(NC(=O)COc2ccccc2)c1`, the “hERG current change (%, negative = inhibition) at 10uM” value is -43.9%.

As for `Cc1cc(C)nc(Nc2nc(-c3ccccc3)cs2)n1`, the “hERG current change (%, negative = inhibition) at 10uM” value stood at 16.4%.

As to `Cc1ccc(N(C)S(=O)(=O)c2ccc(-c3cnc(C4CC4)o3)cc2)cc1`, the “hERG current change (%, negative = inhibition) at 10uM” value is recorded as 8.38%.

As for `CCOc1ncccc1C(=O)Nc1cccc(S(=O)(=O)NC2=NCCC2)c1`, the “hERG current change (%, negative = inhibition) at 10uM” value was -6.34%.

Consider `COc1ccccc1N1CCN(C(=O)c2cc(-c3cccs3)on2)CC1`, for which the “hERG current change (%, negative = inhibition) at 10uM” value is recorded as -22.7%.

As to `N=c1c2c(ncn1Cc1ccco1)Oc1c(ccc3ccccc13)C2c1ccccc1` (stereo not shown), the “hERG current change (%, negative = inhibition) at 10uM” value is on record as -26.5%.

Regarding `Fc1cccc(CSc2ccc3nnc(-c4cccnc4)n3n2)c1`, the “hERG current change (%, negative = inhibition) at 10uM” value was -69%.

With `COC(=O)CSc1nc2cc(C)cc(C)c2cc1C#N`, the “hERG current change (%, negative = inhibition) at 10uM” value is 14.5%.

In the case of `CC(C)CN(C(=O)CCC(=O)OCC(=O)N(C)c1ccccc1)c1c(N)n(CC(C)C)c(=O)[nH]c1=O`, the “hERG current change (%, negative = inhibition) at 10uM” value is 10.7%.

As for `COc1ccc(-n2nc(C(=O)NCC(=O)NCCCN3CCN(C)CC3)c3ccccc3c2=O)cc1OC`, the “hERG current change (%, negative = inhibition) at 10uM” value was 18.9%.

As to `COc1ccc(S(=O)(=O)Nc2cc3c4c(c2)CCN4C(=O)CC3)cc1OC`, the “hERG current change (%, negative = inhibition) at 10uM” value is listed as -7.56%.

Regarding `C=CCN1C2CCCC1CC(NC(=O)Nc1cccc(C(C)=O)c1)C2` (stereo not shown), the “hERG current change (%, negative = inhibition) at 10uM” value is 5.52%.

As for `Cc1ccc(-c2nc(N3CCN(C)CC3)c3ccccc3n2)cc1.Cl`, the “hERG current change (%, negative = inhibition) at 10uM” value is reported as -59.9%.

As to `CC(CN(C)Cc1ccccc1)OC(=O)c1cccs1.Cl` (stereo not shown), the “hERG current change (%, negative = inhibition) at 10uM” value is given as -10.5%.

`O=C(c1ccc(F)cc1)C1CCN(S(=O)(=O)c2ccccc2)CC1`: the “hERG current change (%, negative = inhibition) at 10uM” value was -43.1%.

Consider `CC1CCCCC12NC(=O)N(CC(=O)NCCc1ccc(F)cc1)C2=O` (stereo not shown), for which the “hERG current change (%, negative = inhibition) at 10uM” value was -19.7%.

As for `O=S(=O)(Nc1ccc2ccccc2c1)c1ccccc1`, the “hERG current change (%, negative = inhibition) at 10uM” value is listed as 1.5%.

In the case of `CC1CCCN(C(=O)COC(=O)C2CCN(S(=O)(=O)c3c(Cl)cccc3Cl)CC2)C1` (stereo not shown), the “hERG current change (%, negative = inhibition) at 10uM” value was -39.4%.

Turning to `O=C(Nc1nc2ccccc2n1CCN1CCOCC1)c1ccccc1`, the “hERG current change (%, negative = inhibition) at 10uM” value is given as -6.69%.

`Cc1cccc(N2CCN(C(=O)C3CCCN(S(=O)(=O)c4c(C)noc4C)C3)CC2)c1C` (stereo not shown): the “hERG current change (%, negative = inhibition) at 10uM” value is -22.3%.

For the molecule `COc1cc2nc(C3CCC3)n(NC(=O)C(OC(C)=O)c3ccccc3)c(=O)c2cc1OC` (stereo not shown), the “hERG current change (%, negative = inhibition) at 10uM” value was 9.45%.

For `O=C(C[n+]1ccc(C(=O)N/N=C/c2ccc(O)cc2)cc1)c1ccccc1.[Br-]`, the “hERG current change (%, negative = inhibition) at 10uM” value is given as -6.07%.

With `Cc1cccc(CCNC(=O)C2CCCN(c3cnccn3)C2)c1` (stereo not shown), the “hERG current change (%, negative = inhibition) at 10uM” value is -11.5%.

As for `O=C(NCc1ccco1)c1cnc2ccccn2c1=O`, the “hERG current change (%, negative = inhibition) at 10uM” value is -3.03%.

Regarding `O=C(CSc1nncn1-c1cccnc1)Nc1cccc([N+](=O)[O-])c1`, the “hERG current change (%, negative = inhibition) at 10uM” value amounted to 4.83%.

For `COc1ccc(NC(=O)CN2CCC(C(N)=O)(N3CCCCC3)CC2)cc1`, the “hERG current change (%, negative = inhibition) at 10uM” value is 0.362%.

In the case of `Cc1ccc(C(=O)NCC(=O)OCc2nnc(-c3ccccc3)o2)cc1`, the “hERG current change (%, negative = inhibition) at 10uM” value is -31.6%.

Take `O=C(N/N=C/c1ccco1)c1ccc(OCc2ccccc2)cc1`: the “hERG current change (%, negative = inhibition) at 10uM” value amounted to 10.9%.

`COc1c(C)cc(C(=O)C2CCCN(Cc3cccc(O)c3)C2)cc1C` (stereo not shown): the “hERG current change (%, negative = inhibition) at 10uM” value amounted to -23.9%.

`O=C(NCc1ccc2c(c1)OCO2)c1ccc2c(c1)C(=O)N(CC1CCCO1)C2=O` (stereo not shown): the “hERG current change (%, negative = inhibition) at 10uM” value was found to be 2.28%.

For `Cc1ccc(-n2ncc(C(=O)Nc3cc(Cl)ccc3Cl)c2C2CCNCC2)cc1.Cl`, the “hERG current change (%, negative = inhibition) at 10uM” value is -62%.

As for `COc1ccc(C2CC(c3ccc(OC)cc3)n3nc(NC(=O)c4cccs4)nc3N2)cc1` (stereo not shown), the “hERG current change (%, negative = inhibition) at 10uM” value is given as -13.9%.

Take `CC(=O)N1c2ccc(S(=O)(=O)N3CCCC(C(=O)NCc4ccc(Cl)cc4)C3)cc2CC1C` (stereo not shown): the “hERG current change (%, negative = inhibition) at 10uM” value is on record as -2.85%.

Take `N#Cc1ccccc1OCC(=O)NNC(=O)c1ccncc1`: the “hERG current change (%, negative = inhibition) at 10uM” value is reported as 9.65%.

Regarding `CNC(=S)N1CCN(c2ccc([N+](=O)[O-])cc2)CC1`, the “hERG current change (%, negative = inhibition) at 10uM” value is -65.1%.
